# Data taken from PubChem BioAssay AID493098 (Sanford-Burnham Center for Chemical Genomics, 2011).
# Screen size: about 340,000 compounds; about 1,700 (0.5%) were called active. Many of the other results were omitted from the sample, so actives are more common in it than they were. A number with no mark means an inactive call.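 Rule for the calls: active = compounds whose inhibition of the agonist-driven luminescence signal at 20 µM reaches about 50% (limit read from the data); inactive = the rest.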
# Molecular target: C-C chemokine receptor type 6 (Homo sapiens) (UniProt P51684)
# Sequence (P51684 whole entry, looked up): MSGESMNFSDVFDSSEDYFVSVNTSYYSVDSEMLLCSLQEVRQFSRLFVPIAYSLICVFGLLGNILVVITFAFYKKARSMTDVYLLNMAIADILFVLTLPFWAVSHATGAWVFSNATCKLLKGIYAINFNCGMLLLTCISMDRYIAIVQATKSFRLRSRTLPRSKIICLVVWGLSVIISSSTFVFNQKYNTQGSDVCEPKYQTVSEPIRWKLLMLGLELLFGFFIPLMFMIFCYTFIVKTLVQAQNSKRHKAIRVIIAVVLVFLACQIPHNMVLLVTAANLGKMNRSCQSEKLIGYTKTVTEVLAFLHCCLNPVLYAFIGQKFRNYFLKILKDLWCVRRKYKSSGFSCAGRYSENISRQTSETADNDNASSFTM
# Test: CCR6 receptor antagonists, primary screen, cell-based, CHO-K1, luminescence, beta-arrestin, uHTS (AID 493098);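 note: cells stimulated with CCL20 at 14 nM final; plate controls were DMSO with CCL20 for no effect and DMSO without agonist for full effect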
# Conditions: CHO-K1 CCR6 PathHunter beta-arrestin, CCL20-stimulated, at 20 µM, hits give high values
row,SMILES,inhibition
1,COc1cc(OC)cc(-c2cc3nc(C4CCN(C(=O)OC(C)(C)C)CC4)cc(=O)n3[nH]2)c1,-12.3%
2,COc1ccc2sc(-c3ccc(N(C)C)cc3)c(C#CCO)c2c1,-34.2%
3,COc1cc(/C=C2/SC(=S)N(Cc3ccccc3)C2=O)cc(OC)c1O,52.9% (active)
4,CC(NC(=O)c1ccccc1)C(=O)Nc1ccccc1 (stereo unspecified),-0.64%
5,Cc1ccc2c(C)c(C(=O)N3CCC(N4CCC(C(=O)NC5CC5)CC4)CC3)oc2c1,1.71%
6,CC(=O)c1cccc(NC(=O)N2CCCC2C(=O)NCCC(C)C)c1 (stereo unspecified),8%
7,O=C(N/N=C/c1cc(Cl)cc([N+](=O)[O-])c1O)C(O)(c1ccccc1)c1ccccc1,54.2% (active)
8,C=CCC(C(=O)c1ccccc1)[N+](C)(C)CC=C (stereo unspecified),-0.91%
9,N#C/C(=C\C1=C(N2CCOCC2)C(=C\c2ccccc2)/CC1)C(=O)Nc1ccccc1F,37.8%
10,CCCN(C(=O)COC(=O)CNS(=O)(=O)c1ccc(NC(C)=O)cc1)C1CCS(=O)(=O)C1 (stereo unspecified),4.25%
11,CC(C)N(Cc1ccccc1)C(=S)Nc1ccc(OC(F)F)cc1,18.4%
12,CSCCC(NC(=O)COc1ccccc1)C(=O)OCC(=O)c1cc2ccccc2o1 (stereo unspecified),59.6% (active)
13,O=[N+]([O-])c1ccccc1S(=O)(=O)Nc1cccc2cccnc12,54.6% (active)
14,COc1ccc(C2C(C(C)=O)=C(O)C(=O)N2c2nccs2)cc1 (stereo unspecified),22.9%
15,CCOc1cc(C(=O)OCC(=O)Nc2cccc(C)c2)ccc1OCC(=O)N1CCOCC1,1.35%
16,COc1ccc(C(=O)NCC(=O)N/N=C/c2cccnc2)cc1,-3.8%
17,C/C(N)=C(\C#N)C(=O)NCCc1ccccn1,4.85%
18,CC/C=C/C(=O)N1CC2(CC(c3cccc(NC(=O)CC)c3)=NO2)C[C@H]1C(N)=O (stereo partly specified),3.3%
19,CN(C)/C=C(/C(=O)c1ccc(Cl)c(Cl)c1)c1nnnn1-c1ccccc1,3.92%
20,CCCn1c(C2CCCN2c2nc(-c3ccc(OC)cc3)cs2)nc2ccccc21 (stereo unspecified),22.3%
21,CN(CC(=O)Nc1cccc(F)c1)C(=O)C1CSC2(C)CCC(=O)N12 (stereo unspecified),9.77%

row,SMILES,inhibition
1,CN(C)S(=O)(=O)Oc1ccccc1C(=O)Nc1ccccc1Cl,8.47%
2,CCC(=O)Nc1nc(C)c(C(=O)Nc2cccc(Cl)c2)s1,5.65%
3,COC(=O)c1cccc(C(=O)N2CCC(CCC(=O)NCc3ccc(F)cc3)CC2)c1,7.16%
4,Cc1cccc(-n2c(O)c(C=Nc3ccccc3N)c(=O)[nH]c2=O)c1,88.4% (active)
5,COc1cccc(/C=C2/SC(=S)N(CC(=O)NC3C=CS(=O)(=O)C3)C2=O)c1 (stereo unspecified),-8.12%
6,COc1cc2c(-c3ccc4c(c3)OCO4)c(-c3ccsc3)oc(=O)c2cc1OC,21%
7,CN(CCc1ccccn1)C(=O)c1ccc(OC2CCN(CCc3ccccc3)CC2)cc1,13.6%
8,COc1ccc(C(=O)NC2CC2)cc1OC1CCN(C/C=C/c2ccccc2)CC1,3.46%
9,OCCC1CN(Cc2cccn2-c2nccs2)CCN1CCc1ccccc1 (stereo unspecified),3.25%
10,O=C(Nc1ccc(Br)cc1F)C1CC(=O)N(C2CCCCC2)C1 (stereo unspecified),1.54%
11,Cc1ccc(C(=O)CNc2ccc(F)cc2)cc1,90.9% (active)
12,COc1ccc2c(c1)c(=Cc1ccc(N(C)C)cc1)c1cc(-c3ccccc3)[n+](C)n12,67.2% (active)
13,COc1ccc(CCOC(=O)CNC(=O)c2ccc(Cl)cc2Cl)cc1,27.9%
14,Cc1ccc(S(=O)(=O)N2CCC(Oc3ccc(-n4cnnn4)cc3)CC2)cc1,3.04%
15,Cc1cccc(N2C(=O)CC(SC(N)=Nc3ccccc3)C2=O)c1 (stereo unspecified),5.48%
16,CCOC(=O)c1nnn2c1nc(N1CCN(c3ccccc3)CC1)c1ccccc12,13.9%
17,COc1cccc(NC(=O)c2cc(S(=O)(=O)N3CCc4ccccc43)cn2C)c1,-11.8%
18,COC(=O)[C@]1(C)CCC[C@@]2(C)C3CC[C@]4(OC(C)=O)C[C@@]3(CCC21)CC4=NO (stereo partly specified),-0.25%
19,O=C(O)c1ccccc1/C=N/Nc1ccc(S(=O)(=O)Nc2ccc(Cl)cc2)cc1[N+](=O)[O-],46.4%
20,CCN(CC)CCCN=Cc1c(O)n(-c2ccc(C)cc2)c(=O)c2ccccc12,6.64%
21,CC(C)[C@H](NC(=O)N1CCn2c1nc1ccccc12)C(=O)NCCc1ccccc1,20.7%

row,SMILES,inhibition
1,CN(C)C(=S)N=c1ssc(=S)n1Cc1ccco1,59.8% (active)
2,N#CC1(NC(=O)COC(=O)Cc2n[nH]c(=O)c3ccccc23)CCCCC1,-0.31%
3,CCOC(=O)CCNC(=O)N1CCCC(C(=O)c2ccccc2SC)C1 (stereo unspecified),-6.81%
4,O=C(NC(Nc1nc2ccc([N+](=O)[O-])cc2s1)(C(F)(F)F)C(F)(F)F)c1ccccc1,34.6%
5,CCOc1ccccc1NC(=O)COc1ccc(S(=O)(=O)N2CCCC2)cc1,17.1%
6,COc1ccc(Nc2cc(=O)n(-c3ccccc3)c3c2c(=O)n(C)c(=O)n3C)cc1,2.01%
7,COc1ccc(-c2csc(Cc3nc(O)cs3)n2)cc1,68.3% (active)
8,CSc1nnc(NC(=O)c2nc(S(=O)(=O)Cc3ccc(C)cc3)ncc2Cl)s1,-1.49%
9,Cc1cc(C)nc(SCc2ccccc2C#N)n1,-11.7%
10,O=C(C1CC1)N1N=C(c2ccc(Br)cc2)CC1(O)C(F)(F)F (stereo unspecified),2.39%
11,COc1ccc2nc(Nc3nc(-c4cc5ccccc5oc4=O)cs3)sc2c1,54.4% (active)
12,CSCCC(NC(=O)COc1ccccc1)C(=O)OCCOc1ccc(Br)cc1 (stereo unspecified),12.1%
13,Cc1cc(C)c(C2C3=C(Nc4c2c(C)nn4-c2ccccn2)c2ccccc2C3=O)c(C)c1 (stereo unspecified),53.2% (active)
14,CCOc1ccc(NC(=O)c2nc(SCC)ncc2Cl)cc1,3.21%
15,Cc1ccc(C(=O)NC2CCN(C(=O)Nc3ccc(F)cc3)CC2)cc1,-8.58%
16,O=C(CN(Cc1ccc(Br)cc1)S(=O)(=O)c1ccccc1)NCc1ccncc1,28.9%
17,CNC(=S)Nc1ccc([N+](=O)[O-])cc1,7.58%
18,CN1C=CC=C/C1=C1\SC(=S)N(Cc2ccccc2)C1=O,25.3%
19,O=C(Nc1ccc(F)cc1)c1ccc(S(=O)(=O)NCc2cccnc2)cc1,-1.15%
